Screening results (PubChem)
Most compounds without a hit are left out; they make up all but 2.8% or so of the library.
D3 ag: agonists of human D3 dopamine receptor; P35462; D3R DiscoveRx beta-arrestin cells, luminescence, 90 min; max activation, %; 0.58% of 410,000 active; in the data active means max activation above about 30%; further: 0% is about no effect
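Agonist mode: compounds and dopamine controls were applied to plated cells for 90 min at 37 degrees C after an overnight attachment at 1500 cells/well. Luminescent read-out followed 30 - 60 minutes at room temperature with DiscoveRx detection reagent.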
DRD3 antagonist: antagonists of human D3 dopamine receptor. 2.5% of 360,000 active. AID 652054. P35462. D3R cells, DiscoveRx beta-arrestin luminescence, antagonist mode; hits give low values. max response, negative = inhibition, %; in the data active means max response below about -50%; inconclusive means no clear call, values can overlap the other calls; further: on the % scale 0 is the no-effect control and ±100 the full control effect
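Cells expressing the human receptor were seeded at 1500 cells/well, incubated overnight at 37 degrees C in 5% CO2, then exposed to library compounds with dopamine controls for 90 minutes at 37 degrees C before luminescent detection.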
a7 integrin act: activators of alpha7 integrin expression for muscular dystrophy. alpha7betagal myoblasts, beta-gal FDG fluorescence, 48 h. Potency, µM (highest dose often 38.3 µM), without a hit: at the highest dose activation, hits mostly activators. 0.064% of 350,000 active;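 further: potency means the concentration at half of the fitted maximal effect; 100% = response of the positive control SU9516; nearly all actives have a fitted effect of over 60% in size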
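alpha7betagal+/- myoblasts (passage 13, 250/well) treated 48 h at 37C with compounds at 1:260 dilution of DMSO stock. Lysed, then beta-galactosidase activity read as FDG fluorescence (ex 480/em 540) after 30 min, with pre-read for autofluorescence.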
CBFb RUNX1 block: inhibitors of human CBF-beta and RUNX1 interaction | Q01196+Q13951 | AlphaScreen CBFb-His/RUNX1-biotin binding, biochemical | Potency, µM (highest dose often 59.8 µM), for inactives: at the top dose activity, negative = inhibition, usual class: inhibitors | 230,000 tested, under 10 active | AID 1477; further: % of control where 0% means no effect
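Compounds were screened at multiple concentrations against a preformed CBF-beta(His)/RUNX1(biotin) complex (30 nM of each) for 15 min at room temperature, followed by 90 min with nickel and streptavidin beads and AlphaScreen reading.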
PTHR1 agonist: agonists of human PTHR1 parathyroid hormone receptor | Q03431 | HEK293 GP2 PTHR1 cells, GloSensor cAMP luminescence, 1 h | Potency, µM (doses to about 115 µM), for inactives: at the highest dose activation, actives largely listed as activators | 0.075% of 410,000 active; further: potency means the concentration at half of the fitted maximal effect; nearly all actives have a fitted effect of over 55% in size
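HEK-293-derived GP2 cells expressing PTHR1 and a GloSensor cAMP reporter, 3,000/well, plated overnight, given luciferin plus IBMX (each 0.5 mM as added) for 1 h at 37 °C, then compound for 1 h at 37 °C. Luminescence was read after 15 min at room temperature.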
MBNL1-CUG inh: inhibitors of human MBNL1 binding to CUG repeat RNA | Potency, µM (highest dose often 57.5 µM), for the others: at the top dose activity change, negative = inhibition, hits mostly inhibitors | TR-FRET MBNL1-His/biotin-(CUG)12 binding, 665/545 ratio | 0.036% of 280,000 active; active means well fitted inhibition curve with a large enough effect in the signal ratio, with a control signal flat, not every such curve was filed as active; inconclusive means small, poorly fitted or top-dose-only effect, or effect the other way, or a change in a side signal; inactive means no such curve, though single readings can be large or run the other way; the % refers to the signal ratio; further: potency means the concentration at half of the fitted maximal effect; on the % scale 0 is the no-effect control and ±100 the full control effect
Target sequence (Q9NR56 whole entry, looked up): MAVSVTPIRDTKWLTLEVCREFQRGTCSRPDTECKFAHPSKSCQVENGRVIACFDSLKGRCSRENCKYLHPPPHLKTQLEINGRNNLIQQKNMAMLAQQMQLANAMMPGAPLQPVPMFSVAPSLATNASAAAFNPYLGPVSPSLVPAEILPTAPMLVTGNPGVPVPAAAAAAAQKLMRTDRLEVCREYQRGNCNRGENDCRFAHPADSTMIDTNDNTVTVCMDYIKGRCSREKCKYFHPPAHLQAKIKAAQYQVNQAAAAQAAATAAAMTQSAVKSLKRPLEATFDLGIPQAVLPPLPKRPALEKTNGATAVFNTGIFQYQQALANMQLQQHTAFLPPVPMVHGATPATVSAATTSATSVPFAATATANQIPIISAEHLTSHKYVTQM
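His-tagged MBNL1 binding to biotinylated (CUG)12 RNA was measured by TR-FRET using terbium anti-His antibody (0.055 ng/ul final) and streptavidin-XL665 (5 nM final). Compounds were titrated 92 nM to 58 uM; 60 min at room temperature.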
* = called active by the depositor; i = inactive; ? = inconclusive; / = no result shown; + = active, no number; [ ] = another dose, or the depositor's remark. Unless noted, the call rests on the fitted dose curve; in most records, active means well fitted curve in the direction sought with a large enough effect; inconclusive means small, poorly fitted or top-dose-only effect, or another doubt; inactive means no such curve, though single readings can be large; an effect the other way counts as inactive or inconclusive.

SMILES | D3 ag | DRD3 antagonist | a7 integrin act | CBFb RUNX1 block | PTHR1 agonist | MBNL1-CUG inh
CCN1CCSc2ccc(C(=O)NCc3ccc(OC(C)C)cc3)cc21 | -13 | -77* | -18% | / | -10% | -2%
CCCOc1ccc(CSc2nc3ccccc3[nH]2)cc1 | 11 | -65* | -43% | -1% | -37% | -6%
Cn1c(C(=O)NCCN2CCOCC2)cc2c(=O)n(C)c3ccccc3c21 | 3 | -1 | -11% | -10% | -6% | -10%
COc1ccc(C(C#N)=C2C=CC(=NO)C=C2)cc1 | -6 | -24 | ? | 4% | -11% | 11%
CCOC(=O)C1CCN(C(=O)CN(Cc2ccc(Cl)cc2)S(C)(=O)=O)CC1 | -8 | -56* | 17% | -1% | i | 3%
Nc1ccn(CC(=O)NCCNc2ccc([N+](=O)[O-])cn2)c(=O)n1 | 98* | 7 | 6% | / | 23% | /
CC(C)(C)NC(=O)CN1CCC(O)(c2ccccc2)CC1 | -17 | + | 3% | 0% | -6%[57.5 µM] | -4%
COCCN=c1scc(-c2cccs2)n1/N=C/c1ccc(O)c(O)c1O | 90* | -8 | -32% | -4% | -15% | ?
O=C(Nc1cccc(N2CCCC2)c1)c1cccs1 | -33 | -51* | 5% | -23% | -26%[57.5 µM] | -3%
COc1ccc(OCCN2CCC(C(=O)NC(c3ccc(Cl)cc3)c3ncccc3C)CC2)cc1 (stereo not drawn) | -19 | -73* | / | / | i | /
C[C@H](CO)N1C[C@H](C)[C@@H](CN(C)C(=O)Nc2ccc(C(F)(F)F)cc2)Oc2ccc(NC(=O)NC3CCCCC3)cc2C1=O | 6 | 30 | -12% | / | i | /
CC(C)c1ccccc1OCCCCCNCCO | -21 | -52* | 0% | 3% | i | -11%
Cc1noc(C)c1CSCC(=O)OCC(=O)Nc1ccc(OC(F)(F)F)cc1 | 4 | 6 | 8% | / | -14% | /
c1ccc(CN2c3ccccc3-c3nc4ccccc4n3C2c2ccccn2)cc1 (stereo not drawn) | 4 | -1 | 15% | ? | i | 12%
Cc1ccccc1CCNC(=O)Cn1ccc2cc(S(=O)(=O)N3CCCC3)ccc21 | -5 | 1 | 1% | / | -40% | 3%
CC1(C)CC1C(=O)Nc1ccc([N+](=O)[O-])cc1Br (stereo not drawn) | 1 | 72 | 14% | -7% | -23% | ?
COc1ccc2c(c1)CCc1c(C(=O)N(C)c3ccccc3)noc1-2 | 5 | -5 | 0% | 5% | -39% | 3%
O=C1C=C(NC2=CC3OC(c4ccccc4)OCC3OC2=O)CCC1 (stereo not drawn) | -7 | -72* | -16% | 7% | -32% | 14%
O=Nc1c(O)n(Cc2ccc(Cl)cc2)c2ccccc12 | 2 | 3 | -12% | 3% | -35% | ?
CC(C)CNC(=S)NNC(=O)c1csc2c1CCCC2 | -17 | -57* | 9% | 1% | -22% | 3%
Cc1ccc(NCN2C(=O)C(=O)c3ccccc32)nc1 | -50 | -64* | -4% | 2% | i | -6%
COc1ccc2nc(-c3ccccc3)cc(OC)c2c1 | 33* | 35 | 9% | 18% | -21% | 13%
COc1ccc(OC)c2c1C(=O)C(Cl)=C(Cl)C2=O | -23 | -126* | ? | 0% | -96% | 9%
C=CCn1nc(C(=O)Nc2ccc(OC)cc2)cc1-c1sc(NC(=O)c2ccccc2)nc1C | 6 | 20 | / | / | -25% | /
Cc1cc(F)ccc1N1CCC(N2CCN(CCC(C)C)C(CCO)C2)CC1 (stereo not drawn) | -9 | ? | -65% | 10% | -28% | -6%
SMILES | D3 ag | DRD3 antagonist | a7 integrin act | CBFb RUNX1 block | PTHR1 agonist | MBNL1-CUG inh
CCOC(=O)C1=C(C)N(c2ccc(OC)cc2)C(=O)/C1=C\c1cccs1 | 72* | -20 | -19% | -14% | -21% | 0%
CSc1ccc(CN2CCC(C)(Oc3ccc(C(C)=O)cc3)C2)cc1 (stereo not drawn) | -9 | -69* | / | / | -9% | /
Cc1ccc(C(=O)NCCN2C3=NC[C@H](Cc4ccc(O)cc4)N3C[C@H]2Cc2ccc(O)cc2)cc1Br | -53 | ? | -9% | -10% | 1% | ?
CCCC(=O)Nc1ccccc1NC(=O)c1ccc(OCC)cc1 | -4 | 1 | 11µM* | -1% | -3% | -6%
O=C(Nc1cccc(Cl)c1)Nc1nnc([C@@H]2C[C@H](O)[C@@H](CO)O2)s1 | -6 | -1 | / | / | -34% | /
COc1ccc(CCNc2nc(Cl)nc(NC(C)(C)CO)n2)cc1OC | -13 | 11 | 0% | / | -25% | -9%
O=C(C[n+]1ccc2ccccc2c1)c1ccc2ccc3ccccc3c2c1 | -15 | -78* | / | / | -42% | /
CCOC(=O)c1c(C)n(C)c2ccc(OCC(O)CN(CC)CC)cc12 (stereo not drawn) | -9 | -54* | -17% | -3% | -27% | -7%
Cc1ccc(C)c(Cn2c(=O)cc(C)c3c(C)nn(-c4cccc(F)c4)c32)c1 | -10 | / | / | / | i | /
Cc1ccc(C)c(N2CCN(C(=O)C3CCCN(c4ncnc5c4nc4n5CCCCC4)C3)CC2)c1 (stereo not drawn) | 31* | 59 | 14% | / | -29% | 2%
COc1cc(OC)c(OC)cc1CN(C)CC1CCCN(CCc2ccccc2F)C1 (stereo not drawn) | -3 | -51* | -10% | / | 4% | 0%
O=C(NNC(=S)Nc1cccc2ccccc12)c1cccc(Br)c1 | 0 | ? | -13% | -11% | -14%[57.5 µM] | -1%
Nc1cc([N+](=O)[O-])ccc1Nc1ccc(O)cc1 | -6 | -55* | 3% | ? | -46% | ?
CCOC(=O)c1[nH]c(C)c(C(=O)OCC(=O)Nc2sc3c(c2C#N)CCCCC3)c1C | 1 | 2 | 3% | -2% | -10% | -4%
CC(CN(C)Cc1ccccc1)OC(=O)c1cccs1 (stereo not drawn) | -5 | -76* | 4% | 9% | -12%[57.5 µM] | -3%
O=C(Nc1nc2ccc(F)cc2s1)c1ccc([N+](=O)[O-])o1 | -9 | -57* | -46% | / | -61% | /
C=CCOc1ccc(/C=C2/C(=N)N3N=C(CC(=O)N4CCCC4)SC3=NC2=O)cc1OC | 12 | 6 | 15% | / | -1% | 2%
CC1NS(=O)(=O)c2cc([N+](=O)[O-])ccc21 (stereo not drawn) | 1 | 12 | / | / | -4% | /
Cc1cccc(-n2c(O)c(C=Nc3ccc(O)cc3)c3ccccc3c2=O)n1 | 6 | -4 | -8% | -1% | -30% | ?
